Screening results from PubChem BioAssay.
Most compounds without a hit are left out; they make up all but 2.7% or so of the library.
TMEM16A inh: blocks the mouse calcium-activated chloride channel TMEM16A. Q8BHY3. HEK293 TMEM16A/YFP iodide influx fluorescence, ionomycin. normalized B-score (activity score, 25-100; higher = stronger inhibition) at 10 µM. 310,000 tested, 1.2% active;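 active means ratio plate-corrected score three or more library SD toward inhibition, starting fluorescence score within five deviations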;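 further: score derived from kinetic fluorescence span divided by baseline fluorescence per well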
FID counter: counter-screen for HCV NS3 helicase inhibitors: DNA intercalator displacement. DNA fluorescent intercalator displacement, fluorescence. inhibition, % at 7.9 µM. 290,000 tested, 0.17% active. AID 1845; in the data active means inhibition above about 37%;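 further: 0% = vehicle and 100% = reference compound; higher means more ethidium bromide displaced from hairpin DNA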
PP5 inh: PP5 (human) phosphatase inhibition. AID 1987. purified PP5c, OMFP substrate fluorescence. P53041. inhibition, % at 6.7 µM. 320,000 tested, 0.18% active;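 active means inhibition above the campaign's mean inhibition across all tested compounds plus 3 SD, cut at about 9.5% in these data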;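 further: 0% = DMSO only and 100% = 100 µM cantharidin control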
Target sequence (P53041 whole entry, looked up): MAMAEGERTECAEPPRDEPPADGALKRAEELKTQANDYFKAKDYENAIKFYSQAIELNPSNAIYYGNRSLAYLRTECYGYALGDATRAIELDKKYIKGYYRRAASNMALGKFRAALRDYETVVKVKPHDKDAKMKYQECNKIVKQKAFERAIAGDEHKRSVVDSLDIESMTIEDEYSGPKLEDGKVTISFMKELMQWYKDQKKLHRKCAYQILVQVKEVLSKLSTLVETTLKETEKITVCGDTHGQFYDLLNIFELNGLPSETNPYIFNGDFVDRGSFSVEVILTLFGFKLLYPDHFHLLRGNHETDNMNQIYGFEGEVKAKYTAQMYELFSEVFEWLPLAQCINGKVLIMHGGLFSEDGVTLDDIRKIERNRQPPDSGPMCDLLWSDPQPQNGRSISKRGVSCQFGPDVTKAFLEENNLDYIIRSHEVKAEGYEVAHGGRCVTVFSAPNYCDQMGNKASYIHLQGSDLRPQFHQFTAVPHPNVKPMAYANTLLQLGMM
PREPL inh: inhibitors of human prolyl oligopeptidase-like enzyme PREPL; Q4J6C6; recombinant PREPL, fluorescence polarization activity-based probe; inhibition, % at 5.96 µM; 320,000 tested, 0.68% active; AID 2751; in the data active means inhibition above about 43%;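 further: 0% = enzyme with DMSO and 100% = wells lacking enzyme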
PP1 inh: counter-screen for PP5 inhibitors: inhibitors of human PP1-alpha | P62136 | purified PP1alpha, OMFP fluorescence | inhibition, % at 6.7 µM | 320,000 tested, 0.9% active | AID 2235;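 active means inhibition above the mean inhibition of all tested compounds plus 3 SD, computed separately for each screening campaign, cut at about 15% in these data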
ANO1 activ: activates or potentiates the mouse TMEM16A chloride channel. 340,000 tested, 0.3% active. Q8BHY3. HEK293 TMEM16A/YFP-H148Q/I152L, iodide quench fluorescence; active compounds read low. B-score at 10 µM. AID 623877;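 active means fluorescence-ratio B-score plate-corrected deviation score at least 3 library SD below zero, with starting fluorescence score within 5 deviations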;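 further: channel opened by trigger with iodide after compound preincubation; score built on the fluorescence ratio of max minus min over baseline; more negative score means more quench and so TMEM16A activation or potentiation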
TMEM16A reconf: TMEM16A (mouse) chloride channel inhibition, re-confirmation; shares compounds with TMEM16A inh; HEK293 TMEM16A/YFP-H148Q, iodide quench fluorescence; ionomycin added to raise cell calcium; inhibition, % at 10 µM; 2,300 tested, 39% active; AID 652189;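 active means mean duplicate percent inhibition, scaled so buffer wells are 0 and the reference blocker 100, over three buffer SD above buffer mean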
TMEM16A Ca cntr: counter-screen for TMEM16A inhibitors: effect on calcium mobilization | TMEM16A/YFP HEK293, Fluo4 calcium mobilization | calcium response (% of ionomycin), % at 10 µM | AID 652231 | shares compounds with TMEM16A inh | 2,300 tested, 2% active;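 active means duplicate-averaged calcium signal over 20% of the ionomycin maximum, relative to buffer baseline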;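 further: each well's signal is peak minus trough fluorescence divided by its pre-addition baseline; 0% = buffer wells and 100% = ionomycin wells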
YFP-HEK293 quench: acts in parental YFP-HEK293 cells lacking TMEM16A, counter-screen; shares compounds with TMEM16A inh; iodide YFP quench, ionomycin; YFP ratio F(max-min)/F0 at 10 µM; AID 652233; 2,300 tested, under 10 active;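 active means yellow fluorescent protein signal ratio exceeding the buffer control mean by over 5 SD of those controls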;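 further: ratio is mean of duplicate wells from kinetic YFP trace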
ClC-1 rat inh: rat ClC-1 inhibition, TMEM16A specificity screen | shares compounds with TMEM16A inh | CHO ClC-1-YFP, iodide influx fluorescence quench; iodide control reads 0, buffer control 100 | ratio percent, % at 10 µM | 2,300 tested, under 10 active | AID 652236;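 active means duplicate-mean ratio percent above the mean of iodide-only control wells, which defines zero, plus 5 of their SD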;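 further: higher percent means stronger block of ClC-1 iodide influx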
* hit, by the source's call; i = inactive; · = no result shown.

SMILES	TMEM16A inh	FID counter	PP5 inh	PREPL inh	PP1 inh	ANO1 activ	TMEM16A reconf	TMEM16A Ca cntr	YFP-HEK293 quench	ClC-1 rat inh
Cc1cccc(NC(=O)CSc2nnc(C)c(C)n2)c1	i	-3.8	0.6	12.4	-0.1	i	·	·	·	·
CCOC(=O)N1CCc2c(sc(NC(C)=O)c2C(N)=O)C1	i	7.4	3.0	7.2	-3.3	i	i	i	-1.1	-8.5
Cc1csc(C(C#N)C(=O)c2cc3ccccc3o2)n1 (stereo not drawn)	25*	1.1	1.9	12.9	-3.1	i	29.5%*	i	-1.06	-25.5
C[C@H]1COC(=O)[C@@H](Cc2ccc(F)cc2)C/C=C\C[C@H](CC(=O)N(CCO)Cc2ccccc2)C(=O)N1	·	·	·	24.5	·	i	·	·	·	·
Nc1c(C(=O)Nc2nccs2)sc2nc(-c3cccs3)cc(C(F)(F)F)c12	i	-1.4	2.9	21.3	6.0	i	i	i	-0.641	39.0
N#C/C(=C\c1cccs1)C(=O)Nc1ccccn1	i	-5.8	1.6	11.4	0.5	i	·	·	·	·
CC(C)c1ccc(N(CC(=O)NCc2ccc(F)cc2)C(=O)c2csnn2)cc1	i	-26.7	-0.1	-7.5	-0.1	i	·	·	·	·
CCN(CC)c1ccc(NS(=O)(=O)c2ccc(OC)cc2)cc1	i	-4.1	1.8	4.2	3.4	i	·	·	·	·
CCSc1nnc(NC(=O)CSc2nccn2-c2cc(C)cc(C)c2)s1	i	-11.4	0.7	11.5	-1.0	·	·	·	·	·
C=CCNc1ncnc2c1[nH]c1ccc(Cl)cc12	100*	8.9	0.9	21.2	-1.4	i	58.0%*	i	-0.973	-28.5
O=C(Nc1ccccc1)c1ccc(NCc2ccco2)c(S(=O)(=O)N2CCOCC2)c1	i	-19.5	0.8	8.6	1.1	i	·	·	·	·
CCCc1cc(C(=O)NNC(=S)NCc2ccccc2)cs1	100*	-10.2	0.2	12.3	-0.8	i	i	i	-1.13	0.0
CCOC(=O)C1=C(c2ccccc2)NC(=O)NC1c1cc(Cl)c(O)c(OC)c1 (stereo not drawn)	i	-11.0	-2.1	-7.0	0.3	i	·	·	·	·
CCSc1nnc(NC(=O)CSc2nccn2-c2cccc(C)c2C)s1	25*	-18.8	4.8	-5.2	0.2	·	i	i	-0.977	-11.5
CC(C)(C)c1cc(OC(=O)C2CCCC2)ccc1O	i	-16.1	4.5	20.9	5.2	i	·	·	·	·
COCCN(C(=O)c1cc(OC)c(OC)c(OC)c1)c1c(N)n(Cc2ccccc2)c(=O)[nH]c1=O	i	-3.3	-0.8	2.4	-4.3	i	·	·	·	·
O=S(=O)(NCC(c1ccco1)N1CCc2ccccc2C1)c1ccc(Br)cc1 (stereo not drawn)	25*	·	3.0	-20.9	4.8	i	i	i	-0.822	-5.0
Cc1cc(OCC(=O)Nc2ccncc2)c(C)cc1Br	25*	-2.8	5.9	-34.7	3.7	i	34.0%*	i	-0.876	0.5
CCOc1ccc(OCc2ccc(C(=O)OCc3ccccn3)o2)cc1	100*	-31.1	5.9	-37.3	1.2	i	i	i	-1.02	-4.0
COC(=O)c1ccc(CSc2nc(C(F)(F)F)c3c(c2C#N)CCC3)o1	100*	-20.1	3.4	8.1	2.5	i	i	i	-1.13	-12.0
Cc1nn(-c2ccccc2)c(C)c1/C=N\N1CCN(c2ccc(Cl)cc2)CC1	25*	-0.7	-0.6	9.2	-0.5	i	i	i	-1.06	-10.5
CC(C)(C)c1ccc(OCC(=O)Nc2ccc(C(=O)Nc3ccccc3C(=O)O)cc2)cc1	25*	15.7	1.6	-13.9	2.6	i	56.0%*	41.5%*	-1.23	-11.0
Cc1onc(-c2ccccc2)c1C(=O)OCC(=O)N(CC(C)C)c1c(N)n(Cc2ccccc2)c(=O)[nH]c1=O	i	·	0.4	1.3	-6.5	i	·	·	·	·
CCOC(=O)c1sc(NC(=O)CSc2nc3c(cc2C#N)CCCCCC3)c(C#N)c1C	100*	2.5	4.1	10.0	-1.8	i	i	i	-1.45	-5.5
O=C(Nn1c(C2CCCCC2)nc2ccccc2c1=O)c1ccc(Cl)c([N+](=O)[O-])c1	25*	0.3	-0.8	1.9	0.3	i	22.0%*	i	-1.13	-9.0
SMILES	TMEM16A inh	FID counter	PP5 inh	PREPL inh	PP1 inh	ANO1 activ	TMEM16A reconf	TMEM16A Ca cntr	YFP-HEK293 quench	ClC-1 rat inh
Cn1c(=O)c2c(nc(N3CCCCCC3)n2Cc2cccc3ccccc23)n(C)c1=O	100*	-8.7	-1.1	17.7	-2.7	i	i	i	-0.966	-7.5
O=C(COc1ccccc1F)NCc1ccc(-n2cccc2)cc1	i	-21.6	1.8	1.3	0.1	i	·	·	·	·
COc1cc(NCCCNC(C)C)c2nccc(C)c2c1	·	·	·	·	·	i	·	·	·	·
O=C(/C=C/c1ccc(Br)cc1)c1ccco1	i	0.1	2.7	-3.3	-5.4	i	·	·	·	·
Cc1nc(C)n(CC(C)C(=O)N2CCN(S(=O)(=O)c3ccccc3)CC2)n1 (stereo not drawn)	25*	-4.2	0.6	10.9	-5.5	i	i	i	-0.96	-3.0
COc1cccc(C2=CC(c3cccc(OC)c3OC(F)F)n3nnnc3N2)c1 (stereo not drawn)	100*	-8.2	1.3	-47.6	5.5	i	i	i	-1.02	-3.0
CCOC(=O)c1c(C)[nH]c(C(=O)OCC(=O)N2CCN(S(=O)(=O)c3ccc(C)cc3C)CC2)c1C	·	·	2.7	7.9	-2.4	i	·	·	·	·
COc1cc(NC(=O)Cn2cnc3c(OCc4ccccc4)ncnc32)cc(OC)c1OC	·	·	·	12.8	·	i	·	·	·	·
Nc1c(C(=O)N/N=C/c2cccnc2)oc2nc(-c3ccco3)cc(-c3ccco3)c12	i	-14.1	-0.3	28.6	4.3	i	·	·	·	·
Cc1ccc(NC(=O)/C(=C\c2ccc([N+](=O)[O-])cc2)NC(=O)c2ccccc2)cc1	i	5.2	-1.1	-3.3	0.3	i	·	·	·	·
CC(C)CN(C(=O)COC(=O)c1ccc(Br)o1)c1c(N)n(Cc2ccccc2)c(=O)[nH]c1=O	i	·	-0.6	-7.0	-3.9	i	·	·	·	·
COc1ccc(CCn2c(SCCN3CCCCC3)nc3ccccc3c2=O)cc1OC	i	24.1	2.1	-12.1	-6.0	i	·	·	·	·
OC(COc1ccc2ccccc2c1Br)Cn1ccnc1 (stereo not drawn)	25*	1.2	3.0	-6.2	1.2	i	i	i	-1.03	-1.0
